Here are results for eight compounds from PubChem BioAssay (NCI).

What all share (experiment): NCI-60 one-dose screen, 48 h (100 = growth as untreated, 0 = no growth, -100 = all killed)
Common to all, as to details: 10 µM unless noted

For assay [1], the system named is NCI-H23 lung.
For assay [2], the system named is NCI-H226 lung.
The subject of assay [3] is NCI-H322M lung.
The subject of assay [4] is NCI-H460 lung.
Assay [5] has as its system NCI-H522 lung.
Assay [6] has as its system A549/ATCC NSCLC.
Assay [7] has as its system 786-0 renal.
The subject of assay [8] is COLO 205 colon.
Assay [9] relates to DU-145 prostate.
For assay [10], the system named is K-562 leukemia.
For assay [11], the system named is MALME-3M melanoma.
Assay [12] relates to MDA-MB-231 breast.
The subject of assay [13] is RXF 393 renal.
Assay [14] deals with SF-268 CNS.
The subject of assay [15] is SF-295 CNS.
Assay [16] deals with SF-539 CNS.
The subject of assay [17] is UACC-257 melanoma.
Assay [18] relates to M14 melanoma.

About 83,000 compounds went through this panel and 20% of them were active in at least one assay; those are over-represented in the sample as a whole.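 Interpretation: 100, growth as untreated; towards 0, rising growth inhibition; 0, no net growth; 0 to -100, cell death. Compounds scoring below 10 were considered active.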 Values without a mark were called inactive. Activity calls are given as the source filed them.

On to `O=c1nc(-c2ccccc2)c2cc(-c3ccc(N4CCOCC4)cc3)ccc2[nH]1`, for which the growth in assay [1] is 86.3%; in assay [2], 72.1%; in assay [3] it was 68.9%; in [4], 79.7%; in [5], 68.3%; in assay [6] it was 64.3%. The growth was 78.6% in assay [7]; 82.5% in assay [8]; 79.7% in [9]; 71.8% in [10]; 98.4% in assay [11]; 78.4% in assay [12]. Further, the growth in assay [13] was 73.4%; in assay [14], 94.3%; in [15], 88.6%; in assay [16], 94.9%; in assay [17], 71.6%; in [18], 92.3%.
Turning to `COc1ccc2c(c1)C1=NN(C(=O)CO)[C@H](c3ccc(OC(F)(F)F)cc3)[C@@H]1CC2`, the growth was 92.2% in [1]; 84.5% in assay [2]; 130% in assay [3]; 89.3% in [6]; 103% in [7]; 110% in [8]. For the same compound, the growth in [9] was 105%; in assay [10] it was 102%; in assay [11], 101%; in [12], 94.7%; in [13] it was -19.9% (active); in [14], 94.8%. Also, the growth in assay [15] is 90.4%; in assay [16] it was 93.2%; in assay [17], 123%; in assay [18], 115%.
For `CCOC(=O)c1ccc(NC(=O)CSC(N)=O)cc1`, the growth was 95.8% in assay [1]; 116% in [2]; 112% in [3]; 101% in assay [4]; 72.8% in assay [5]; 98% in assay [6]. Moreover, the growth in assay [7] is 86.6%; in assay [8], 98.3%; in [9] it was 114%; in assay [10] it was 103%; in [11], 145%; in assay [12], 95.9%. In addition, the growth in assay [13] was 129%; in assay [14], 110%; in assay [15], 101%; in assay [16] it was 96.4%; in [17] it was 107%; in assay [18], 94.8%.
For the compound `COc1cc(CN(CCC(O)N2CCCC2=O)Cc2ccc3c(c2)OCO3)cc(OC)c1OC` (stereo not drawn), the growth was 108% in assay [1]; 104% in assay [2]; 90.3% in assay [3]; 106% in [4]; 95.4% in assay [5]; 106% in assay [6]. For the same compound, the growth is 94.1% in assay [7]; 120% in assay [8]; 108% in [9]; 109% in assay [11]; 110% in assay [12]; 121% in assay [13]. The growth is 106% in assay [14]; 91.5% in [15]; 100% in [16]; 109% in assay [17]; 95.8% in [18].
On to `COc1cccc(NC(=O)OC(C)C)c1`, for which the growth in assay [1] is 98.7%; in assay [2] it was 107%; in assay [3], 99%; in assay [4], 105%; in assay [5], 90.9%; in assay [6], 94.7%. Further, the growth is 104% in [7]; 103% in assay [8]; 103% in [9]; 88.1% in assay [10]; 94.5% in assay [11]; 116% in [12]. In addition, the growth was 109% in assay [13]; 108% in [14]; 108% in assay [15]; 106% in assay [16]; 108% in assay [17]; 112% in [18].
As to `CC(C)(C)c1nn(-c2ccccc2)c2c1C(=O)CSC(c1ccccc1Cl)N2` (stereo not drawn), the growth is 38.3% in [1]; 36.4% in assay [2]; 35.1% in assay [3]; 11.7% in assay [5]; 39.8% in assay [6]; 25.7% in assay [7]. The growth in assay [8] is 2.17% (active); in [9] it was 26.7%; in assay [11], 53.5%; in assay [12], 66%; in [13] it was -10.4% (active); in [14], 50.4%. Besides, the growth in assay [15] is -13.4% (active); in assay [16], 15.7%; in [17], 77.4%; in [18], 11.2%.
Consider `COc1ccc(Nc2nc(N)nc3c(=O)[nH]ccc23)cc1`, for which the growth was 85.8% in [1]; 105% in assay [2]; 103% in assay [3]; 107% in [4]; 99.5% in assay [5]; 104% in [6]. The growth in assay [7] is 106%; in assay [8], 118%; in assay [9], 114%; in [10] it was 69%; in [11], 150%; in assay [12] it was 110%. The growth in assay [13] is 133%; in [14], 106%; in assay [15] it was 106%; in [16], 104%; in assay [17] it was 131%; in [18] it was 108%.
For `C[C@H](NC(=O)c1snnc1C1CC1)c1c(F)cccc1Cl`, the growth in assay [1] is 97.3%; in assay [2], 96.1%; in [3], 123%; in [4], 110%; in assay [5], 94.2%; in assay [6], 101%. The growth was 112% in [7]; 219% in assay [8]; 127% in assay [9]; 115% in assay [10]; 119% in assay [11]; 105% in assay [12]. The growth in assay [13] is -22.6% (active); in assay [14], 114%; in [15] it was 96.8%; in assay [16], 96.6%; in [17] it was 115%.
